# ST2 IL33 inh: inhibitors of human ST2 (IL1RL1) binding to IL-33, primary screen, biochemical, AlphaLISA; Interleukin-1 receptor-like 1 (Homo sapiens), Q01638; AlphaLISA ST2-Fc/biotin-IL-33 interaction, 1 h; inhibition, % for hits at 17 µM; actives 2.3% (n = 78,000); in the data active = inhibition above about 30%
# Target sequence (Q01638 whole entry, looked up): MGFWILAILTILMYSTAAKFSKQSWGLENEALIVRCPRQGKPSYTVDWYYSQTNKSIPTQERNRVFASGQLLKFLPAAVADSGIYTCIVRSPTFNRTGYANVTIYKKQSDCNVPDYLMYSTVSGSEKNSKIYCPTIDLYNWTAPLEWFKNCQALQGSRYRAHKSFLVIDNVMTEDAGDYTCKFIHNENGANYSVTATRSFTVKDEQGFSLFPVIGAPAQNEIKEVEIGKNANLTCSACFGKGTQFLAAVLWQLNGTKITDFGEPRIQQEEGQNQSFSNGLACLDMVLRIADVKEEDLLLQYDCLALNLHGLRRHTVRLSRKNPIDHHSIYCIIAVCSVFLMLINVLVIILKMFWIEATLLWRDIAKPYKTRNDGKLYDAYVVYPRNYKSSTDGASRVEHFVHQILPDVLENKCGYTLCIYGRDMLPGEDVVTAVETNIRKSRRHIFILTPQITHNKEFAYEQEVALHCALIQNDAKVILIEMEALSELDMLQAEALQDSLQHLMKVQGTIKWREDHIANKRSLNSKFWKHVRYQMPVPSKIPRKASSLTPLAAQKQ
# Starred values were filed as active, the others as inactive; i = inactive. Many of the other results were omitted from the sample, so hits are more common in it than they were.
SMILES,ST2 IL33 inh
COc1cc(/C=C/c2nc3ccccc3c(=O)n2-c2ccccc2OC)ccc1O,i
c1ccc(CN2CCN(c3ccccc3)CC2)cc1,i
CCOc1ccc(CN2CCN(c3ccccc3OC)CC2)cc1,i
CSCC(=O)Nc1ccc2n(c1=O)C[C@@H]1CNC[C@H]2C1,i
CN(N=O)c1ccc(O)c(O)c1,69%*
O=[N+]([O-])c1ccc(NCCCN2CCOCC2)c2cccnc12,i
Cn1nc(-c2ccco2)cc1[C@H]1CN2CC[C@H]1C[C@@H]2CNC(=O)COc1ccccc1,i
O=C(NCc1cccnc1)[C@H]1CN2CC[C@H]1C[C@@H]2Cn1cc(-c2ccccc2)nn1,i
O=C(NCCC1=CCCCC1)c1cn(CCN2CCCCC2)nn1,i
FC1(F)Oc2cccc(C3NCCc4[nH]cnc43)c2O1 (centres undefined),i
O=C(c1cnccn1)N1C[C@@H]2C[C@H](C1)c1ccc(/C=C/c3ccc(Cl)cc3)c(=O)n1C2,i
Nc1cc2nc3ccccc3nc2cc1O,56%*
Clc1cccc(N2CCN(Cc3ccccc3Cl)CC2)c1,i
Cc1ccc(C(=O)NC[C@H]2C[C@@H]3CCN2C[C@@H]3c2cc(-c3cccs3)nc(C)n2)cc1,i
O=c1c2ccccc2nc(Cc2ccccc2)n1-c1ccccc1,i
CN(C)c1ccc(CN2CCN(c3ccc(F)cc3)CC2)cc1,38%*
N#CC1=C(N)Oc2n[nH]c(-c3ccc(F)cc3)c2C1c1ccc(F)cc1 (centres undefined),32%*
Fc1ccc(CN2CCN(c3cccc(Cl)c3)CC2)c(F)c1,i
CCOCCCn1c(=N)c(C#N)cc2c(=O)n3ccccc3nc21,i
CC(=O)N1CCN(C[C@H]2CN3CC[C@H]2C[C@@H]3CNC(=S)Nc2ccccc2)CC1,i
COc1ccc(C(c2c(O)c3ccccc3oc2=O)c2c(C)n(C)n(-c3ccccc3)c2=O)cc1 (centres undefined),i
CCC(=O)c1c(O)n(C)c(=O)n(C)c1=O,i
O=C1C2CCCN2C(c2ccc(F)cc2)N1c1ccccn1 (centres undefined),i
Cc1ccnc(N2C[C@H](c3cccc(F)c3F)[C@@H]3[C@H]2C2CCN3CC2)n1,i
CN(CCc1ccccn1)C1CCCC1,i
SMILES,ST2 IL33 inh
CCN1CCN(Cc2ccc(OC)c(C)c2)CC1,i
CN1C(=O)C(C2c3ccccc3Oc3ccccc32)C(=O)N(C)C1=O,i
Cc1ccc(-n2c(C)nc3ccc(I)cc3c2=O)c([N+](=O)[O-])c1,i
COc1ccc(CN2CCN(c3ccc(F)cc3)CC2)c(OC)c1,i
COc1ccc(-n2c(/C=C/c3ccccc3)nc3ccccc3c2=O)cc1OC,i
COc1ccc(CN2CCN(c3cccc(C)c3C)CC2)cc1,i
Cc1cc(C=O)c(C)n1C1CCCCC1,30%*
O=S(=O)(NC[C@H]1C[C@@H]2CCN1C[C@@H]2CN1CCN(c2ccc(F)cc2)CC1)c1ccccc1,i
COc1ccc(C(=O)N2C[C@@H]3C[C@H](C2)c2ccc(-c4ccccc4C)c(=O)n2C3)cc1,i
CCC(CC)c1cc([C@H]2CN3CC[C@H]2C[C@@H]3CNC(=O)C2CCCCC2)nc(-c2ccncc2)n1,i
COc1ccc(CN2CCN(c3cccc(Cl)c3)CC2)cc1OC,i
CC(c1c(O)c2ccccc2oc1=O)c1c(O)c2ccccc2oc1=O,36%*
COc1cccc(N2CCN(Cc3ccccc3OC)CC2)c1,i
Cc1ccccc1-n1c(Cc2ccccc2)nc2ccccc2c1=O,i
O=S(=O)(c1ccc(Cl)cc1)C(Cl)Cl,i
CCOP(=S)(Oc1ccc([N+](=O)[O-])cc1)Oc1ccc([N+](=O)[O-])cc1,i
Cc1ccc(CN2CCCN(CC(=O)N3CCCC3)S2(=O)=O)cc1,i
O=[N+]([O-])c1c(Br)c([N+](=O)[O-])c2n[nH]nc2c1Br,i
Cc1n[nH]c(C)c1CN1CCC2(CCNCC2)C1,i
c1ccc(CCNC2CCCCCCC2)nc1,i
COc1cccc([C@@H]2CCN(C/C=C/c3ccco3)C[C@H]2O)c1,i
O=[N+]([O-])c1ccc(N2CCN(Cc3cccc(Cl)c3)CC2)cc1,36%*
CC(Nc1ccc([N+](=O)[O-])c2cccnc12)c1ccc(Br)cc1 (centres undefined),40%*
O=S(=O)(NC[C@H]1C[C@@H]2CCN1C[C@@H]2CN1CCN(c2ccccc2)CC1)c1ccccc1,i
O=[N+]([O-])c1ccc(N2CCN(Cc3ccc(F)c(Br)c3)CC2)cc1,31%*
SMILES,ST2 IL33 inh
O=[N+]([O-])c1ccc(N2CCCCC2)c2ncccc12,62%*
CCOC(=O)c1c(C)n(C2CCCCC2)c2ccc(OC(C)=O)cc12,i
CCCCCC/C=C\CCCCCCCc1cccc(O)c1O,i
CN1C[C@@H]2OCC(=O)N(CC3CC3)[C@@H]2C1,i
NC(=O)c1ccc(OCC(O)CN2CC=C(c3ccc(F)cc3)CC2)cc1 (centres undefined),i
CCN(CC)C(=O)c1ccc(N2C(=O)C3CC=C(Cl)CC3C2=O)cc1 (centres undefined),i
O=S(=O)(NC[C@H]1C[C@@H]2CCN1C[C@@H]2CN1CCN(c2ccccc2)CC1)c1cccs1,i
Cc1ccc(S(=O)(=O)NC[C@H]2C[C@@H]3CCN2C[C@@H]3CN2CCN(c3ccccn3)CC2)cc1,i
CN(C)Cc1ccccc1-c1ccc2n(c1=O)C[C@H]1C[C@@H]2CN(C(=O)C2CCCCC2)C1,i
COc1ccc(CN2CCN(Cc3ccccc3)CC2)c(C)c1C,34%*
O=c1cccc2n1C[C@H]1C[C@@H]2CN(C[C@H]2CN3CC[C@H]2C[C@@H]3CNC(=S)NCCN2CCOCC2)C1,i
COc1cc(CN2CCN(c3ccc(F)cc3)CC2)ccc1O,i
O=[N+]([O-])c1cc(Cl)ccc1N1CCN(Cc2ccccc2)CC1,31%*
COc1ccccc1CNC(=O)[C@H]1CN2CCC1C[C@@H]2Cn1cc(CN(C)C)nn1 (some centres undefined),i
O=C(O)C1Nc2c(F)cccc2C2C(Cl)C(Sc3ccccc3[N+](=O)[O-])CC12 (centres undefined),34%*
COc1ccccc1N1CCN(Cc2cccc(Cl)c2)CC1,i
Fc1ccc(CN2CCN(c3ccccc3)CC2)cc1,i
O=C1CSC(c2cccc([N+](=O)[O-])c2)c2c(-c3ccccc3)nn(-c3ccccc3)c2N1 (centres undefined),i
Cc1cc(NC(=O)c2cccn(Cc3ccc(Br)cc3)c2=O)no1,i
COc1cc2c(cc1O)C1(C)CCC(O)C(C)(C)C1CC2=O (centres undefined),37%*
CN(C)CC(=O)N1C[C@@H]2C[C@H](C1)c1ccc(-c3cccc(C(F)(F)F)c3)c(=O)n1C2,i
Cn1nc(-c2ccco2)cc1[C@H]1CN2CC[C@H]1C[C@@H]2CNC(=S)Nc1ccccc1,i
Cc1ccc(N2CCN(Cc3c(F)cccc3Cl)CC2)cc1,36%*
Cc1ccccc1N1CCN(Cc2ccc(O)cc2)CC1,i
O=c1c2ccccc2nc(-c2ccccc2Cl)n1-c1ccccc1O,i
SMILES,ST2 IL33 inh
CC1CN(C(C)(C)C)CCC1N(C)C (centres undefined),i
O=[N+]([O-])c1ccccc1CN1CC=C(c2ccc(F)cc2)CC1,30%*
CC(=O)Nc1ccc(-c2ccc(=O)n3c2[C@@H]2C[C@@H](CN(C(=O)NC(C)C)C2)C3)cc1,i
COc1ccc2c(CCN)c[nH]c2c1,i
CN1CCN(c2ccc([N+](=O)[O-])c(N3CCOCC3)c2)CC1,i
COCCC(=O)N1C[C@@H]2C[C@H](C1)c1ccc(-c3cccc(C(F)(F)F)c3)c(=O)n1C2,i
COc1ccc(N2CCN(Cc3ccc(Cl)cc3Cl)CC2)cc1,36%*
Cc1ccccc1CN1CCN(c2cccc(Cl)c2)CC1,i

# Compound activity (PubChem)
